# In paper PMC4666376, “Characterisation of aptamer–target interactions by branched selection and high-throughput sequencing of SELEX pools”:
# Columns and labels:
# PAI-1 wild type, active [1] = molecular target: T1, PAI-1 wild type, active (human, UniProt P05121 24-402); experiment: branched SELEX with high-throughput sequencing; PAI-1 immobilised on polyclonal anti-PAI-1 antibody; HBS (10 mM HEPES pH 7.4, 140 mM NaCl), 2 mM MgCl2, 2 mM CaCl2, 0.1% BSA; RNA pool 100 nM; PAI-1 captured on antibody-coated wells; 45 min; binding temperature not stated (PAI-1 capture at room temperature); high values mean tight binding; conditions: protein: recombinant; tags: N-terminal His6; structured_RNA; 2'-F pyrimidines
# T1 sequence (P05121 24-402): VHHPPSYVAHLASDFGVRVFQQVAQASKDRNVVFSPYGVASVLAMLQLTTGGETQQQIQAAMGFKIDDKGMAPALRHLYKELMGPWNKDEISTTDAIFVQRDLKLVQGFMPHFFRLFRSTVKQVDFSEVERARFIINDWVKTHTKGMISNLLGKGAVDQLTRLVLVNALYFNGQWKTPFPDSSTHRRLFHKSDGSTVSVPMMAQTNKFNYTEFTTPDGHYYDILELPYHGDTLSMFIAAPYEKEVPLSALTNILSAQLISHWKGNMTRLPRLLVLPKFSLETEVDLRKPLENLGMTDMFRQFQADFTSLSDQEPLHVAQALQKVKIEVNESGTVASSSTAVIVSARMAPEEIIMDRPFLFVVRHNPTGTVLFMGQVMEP
# PAI-1 wild type, active [2] = molecular target: T1, PAI-1 wild type, active; experiment: branched SELEX with high-throughput sequencing; PAI-1 immobilised on monoclonal anti-PAI-1 antibody mAb-1; HBS (10 mM HEPES pH 7.4, 140 mM NaCl), 2 mM MgCl2, 2 mM CaCl2, 0.1% BSA; RNA pool 100 nM; PAI-1 captured on antibody-coated wells; 45 min; binding temperature not stated (PAI-1 capture at room temperature); high values mean tight binding; conditions: protein: recombinant; tags: N-terminal His6; structured_RNA; 2'-F pyrimidines
# 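Further: Pool frequency after one selection round with this target divided by frequency before selection.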
Sequence,"binding signal (PAI-1 wild type, active [1])","binding signal (PAI-1 wild type, active [2])"
GGGGCCACCAACGACAUUUUACUGUAGAGAAGAAUUACUUCUCGACCAAAUGUGGUUGAUAUAAAUAGUGCCCAUGGAUC,0.55 enrichment factor,–
GGGGCCACCAACGACAUUUAGGGUGCCGAUCAUGUCACGUAGGCAUCCGAUACGUUGAUAUAAAUAGUGCCCAUGGAUC,0.42 enrichment factor,0.62 enrichment factor
GGGGCCACCAACGACAUUGUCGUAGGCAGAUAGAUUAUAUCCGCUGACCAGUGUUGAUAUAAAUAGUGCCCAUGGAUC,2.25 enrichment factor,–
GGGGCCACCAACGACAUUUUGAUCAACACAACGUAGGUCUAUGCGACCGAUAGUUGAUAUAAAUAGUGCCCAUGGAUC,2.02 enrichment factor,–
GGGGCCACCAACGACAUUGACUAGACAUGAUGUUGCAUGUCACCAUGUAAAAUGUUGAUAUAAAUAGUGCCCAUGGAUC,0.92 enrichment factor,–
GGGGCCACCAACGACAUUUGUCAACCGAUCACGCUUAUAGAGCGACCACGUAGGUUGAUAUAAAUAGUGCCCAUGGAUC,–,5.14 enrichment factor
GGGGCCACCAACGACAUUGGUCACAUGACCACCGUAUGAUUUACUCAUAGUUCGUUGAUAUAAAUAGUGCCCAUGGAUC,–,2.36 enrichment factor
GGGGCCACCAACGACAUUUAAGUUCGUCUCACUGACUCUGCAGUGAGUCUAAUGUUGAUAUAAAUAGUGCCCAUGGAUC,7.58 enrichment factor,–
GGGGCCACCAACGACAUUGACCCGGUCACUUAUGUGGCCGAUAUCGUAGAUGCGUUGAUAUAAAUAGUGCCCAUGGAUC,0.2 enrichment factor,–
GGGGCCACCAACGACAUUUGGACUGAAUCCAACCUUAUGCGUAAGCAUAGUUCGUUGAUAUAAAUAGUGCCCAUGGAUC,2.2 enrichment factor,3.55 enrichment factor
GGGGCCACCAACGACAUUGUGCCAUGUAGAUCUUUAGGAGAUCGACCAGCAGUGUUGAUAUAAAUAGUGCCCAUGGAUC,0.57 enrichment factor,–
GGGGCCACCAACGACAUUGCCGUAGGUGCGGGAACACUUCACCGAUCGAUGUUGUUGAUAUAAAUAGUGCCCAUGGAUC,2.29 enrichment factor,–
GGGGCCACCAACGACAUUGCGCGAAGCGCUUACGCGUGUUGAUCGAAUGUUGUUGAUAUAAAUAGUGCCCAUGGAUC,1.4 enrichment factor,–
GGGGCCACCAACGACAUUGUACCACGUAGGAUGAAGUCAUCCGAUCACAGUGUUGAUAUAAAUAGUGCCCAUGGAUC,0.87 enrichment factor,1.37 enrichment factor
GGGGCCACCAACGACAUUUCCUAAACAGGAUCUAUACUCCUAGCGAGUAGUUCGUUGAUAUAAAUAGUGCCCAUGGAUC,–,3.43 enrichment factor
GGGGCCACCAACGACAUUUCACACUGUAAGGCCAUGUGCCGACUAGAAAUUGCGUUGAUAUAAAUAGUGCCCAUGGAUC,0.84 enrichment factor,0.55 enrichment factor
GGGGCCACCAACGACAUUGUACUGUAGUCUUGAUUUUAAGACGACCAAAUGUAGUUGAUAUAAAUAGUGCCCAUGGAUC,–,1.02 enrichment factor
GGGGCCACCAACGACAUUUGCAUAAUGCAUCUAUAGUCGCUAGAGACUAGCUCGUUGAUAUAAAUAGUGCCCAUGGAUC,–,1.69 enrichment factor
GGGGCCACCAACGACAUUAUACAGCCGAUCAUGUCACGUAGGCUGUGAUUAACGUUGAUAUAAAUAGUGCCCAUGGAUC,0.58 enrichment factor,0.81 enrichment factor
GGGGCCACCAACGACAUUCACACAACGUAGGCUCGUGAGCCGAUCAGUGAUUAGUUGAUAUAAAUAGUGCCCAUGGAUC,0.81 enrichment factor,–
GGGGCCACCAACGACAUUCAACGACCAGUACGUGUGAGGGCGUACAUCAUGUAGUUGAUAUAAAUAGUGCCCAUGGAUC,0.37 enrichment factor,–
GGGGCCACCAACGACAUUGAACCACGUAGGCUCGUUUCUGAGCCGAUCUCGAUGUUGAUAUAAAUAGUGCCCAUGGAUC,1.62 enrichment factor,2.66 enrichment factor
GGGGCCACCAACGACAUUCAGCGAUGUAGUGCACAUUGCACGACCAUGAUGGAGUUGAUAUAAAUAGUGCCCAUGGAUC,0.53 enrichment factor,0.44 enrichment factor
GGGGCCACCAACGACAUUGUCGUAGGCGUCAUAUUAUACUUACGCUGACCAAUGUUGAUAUAAAUAGUGCCCAUGGAUC,2.09 enrichment factor,–
GGGGCCACCAACGACAUUUGCAAUUUAUGCAACCUUAGCGGAUUCGCUAGUUCGUUGAUAUAAAUAGUGCCCAUGGAUC,–,3.88 enrichment factor
GGGGCCACCAACGACAUUUGCAUUUGGCAUCCAUAUCGGGCGACCGAUAGUUCGUUGAUAUAAAUAGUGCCCAUGGAUC,–,2.86 enrichment factor
GGGGCCACCAACGACAUUUAUCGAAUUGAUAACCUUACGCGAGAGCGUAGUUCGUUGAUAUAAAUAGUGCCCAUGGAUC,–,9.69 enrichment factor
GGGGCCACCAACGACAUUUAGCACCAGCUAACCGUACGCUCAACGCGUAGUUCGUUGAUAUAAAUAGUGCCCAUGGAUC,–,5.48 enrichment factor
GGGGCCACCAACGACAUUCGCACUGUAGCUAUGUGGAUAGCGACCAGAAUUUCGUUGAUAUAAAUAGUGCCCAUGGAUC,2.51 enrichment factor,–
